Pf Dd2 growth – blocks in vitro growth of P. falciparum Dd2 | P. falciparum Dd2 growth, SYBR Green, 72 h | Potency, µM (doses to about 28.9 µM), for the others: at the top dose activity, negative = inhibition, most hits filed as inhibitors | 120,000 tested, 4.3% active; active = well fitted inhibition curve with a large enough effect;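 also: plate controls were DMSO vehicle for no effect and reference drug for full effect; nearly all actives have a fitted effect of over 65% in size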
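Infected erythrocytes (Dd2, 0.3% parasitemia, 2.5% hematocrit final) are added to compound in RPMI-1640/Albumax II medium, grown 72 h at 37C in low oxygen, then lysed with saponin/Triton-X containing SYBR Green and read by fluorescence.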
An asterisk follows results filed as active; i = inactive; ! = not confirmed by another sample; [ ] = dose if it differs, or a comment. The entries come from a sample that favours hits as a whole. Potency is read from the fitted curve at half-maximal effect.

SMILES | Pf Dd2 growth
CC1=C[C@@H](CO)[C@H](C(C)C)C[C@H]1Cc1nnc(-c2ccncc2)o1 | i
CNC(=O)NC[C@H]1CCN(Cc2ccc(OC)c(C)c2)C[C@H]1N(C)C | -4%
O=C(Nc1ccc(Oc2ccccc2)cc1)N[C@H]1CO[C@H]2[C@@H]1OC[C@H]2OC(=O)Nc1cccc2ccccc12 | i
CC(C)N1C(=O)CO[C@H]2CCN(Cc3ccccc3)CC[C@@H]21 | -25%[44.1 µM]
O=C(NCc1cccc(F)c1)c1cnc2c(c1)N(C(=O)Cc1cccc(C(F)(F)F)c1)CCC2 | 13%
COc1cccc(CC(=O)NCCC2CCN(C(=O)Nc3cc(F)cc(F)c3)CC2)c1 | i
O=C(Cn1ncc2c3ccccc3n(Cc3ccc(Cl)cc3)c2c1=O)NCCCc1ccccc1 | 34%[0.594 µM]
COc1ccc(-n2nc(C(=O)N3CCN(c4cccc(C)c4)C(C)C3)c3c4ccccc4n(C)c3c2=O)cc1 (stereo not drawn) | 11µM*
CCOC(=O)Cn1nc2n(c1=O)CCN(Cc1cccc(Cl)c1)C2=O | 33%
COc1ccc(C(=O)N2CCC[C@H]2c2nc(-c3ccc(OC)c(OC)c3)no2)c(OC)c1 | i
O=S(=O)(c1ccccc1)c1nnn2c1nc(NCc1ccncc1)c1ccccc12 | -5%
COc1ccccc1NC(=O)c1c(NC(=O)c2ccco2)sc2c1CCC(C(C)(C)C)C2 (stereo not drawn) | -2%
COc1ccc(CNC(=O)C[C@@H]2CCNC[C@@H]2Cc2cc(CN3CCOCC3)on2)cc1 | 16%
CCn1cc(S(=O)(=O)N2CC(Oc3cccc(-c4nc(C)no4)c3)C2)cn1 | i[5.79 µM]
Cc1ccc(C(=O)N2CCc3nc(C4CC4)nc(-c4ccc(Cl)cc4)c3C2)cc1 | -30%
CCN(CC)C(=O)CC[C@@H]1CNC(=O)[C@@H]2C[C@H](NCc3ccc(F)cc3)CN12 | 16%[44.1 µM]
CCC(C)NC(=O)N1CC(n2cc(C(=O)NCc3ccncc3)nn2)C1 (stereo not drawn) | 16%
O=C(Cc1ccccc1)N1CCC[C@H]1c1nc(-c2ccccc2)no1 | 10µM*
CCC(C(=O)NCc1ccc(OC)c(OC)c1)n1nc(C)c2c(C)n(-c3ccc(C)cc3)nc2c1=O (stereo not drawn) | 2.8µM*
N#Cc1cccc(CN2CC[C@H]3C(=O)NCCCCCCN(Cc4ccncc4)[C@@H]3C2)c1 | 13µM*
O=C(Cn1ccn2nc(-c3ccc(F)cc3)c(CO)c2c1=O)Nc1cccc(F)c1 | -22%
COc1ccc(/C=C/C(=O)Nc2ccc3nc(N4CCCCC4)cc(C)c3c2)cc1OC | 4µM*
CCN1CCC(c2nc3ccc(F)cc3c(=O)[nH]2)CC1 | 0%[44.1 µM]
CCOc1cc(=O)n2c(c1C(=O)NCC1CCCO1)CCCCC2 (stereo not drawn) | -7%
CCC1=Nc2cc(C(=O)NCCCOC)ccc2Sc2ccc(Br)cc21 | -28%
SMILES | Pf Dd2 growth
O=C(COc1ccccc1)NC[C@H]1Cn2c(-c3ccc(F)cc3)cnc2CO1 | -12%[44.1 µM]
CCc1ccccc1NC(=O)c1ccc2c(c1)c(C)c(C)n2Cc1ccccc1 | 11µM*
COc1ccc(C(=O)NC2CCN(c3cc(C(F)(F)F)nc(C)n3)CC2)cc1 | 14µM*
CCc1ccc(C(=O)N2CCC([C@@H]3CNC[C@H]3CO)CC2)cc1 | -6%
COCCN1Cc2[nH]nc(-c3ccccc3OC)c2CC1=O | 4%[44.1 µM]
C/C=C/CC(=O)N1CCC2(CCN(Cc3cccc(F)c3)CC2)C(CO)C1 (stereo not drawn) | -20%
O=C(NC(C(=O)N1CCCCC1)C1CCN(C(=O)c2ccccc2)CC1)c1ccccc1Cl (stereo not drawn) | i
FC(F)(F)c1cccc(C2=NOC3(CCN(Cc4ccncc4)CC3)C2)c1 | -19%
O=C(Cc1ccc(O)cc1)N1Cc2ccccc2CC2(CCN(Cc3ccncc3)C2)C1 (stereo not drawn) | 7.9µM*
O=C1CCN(S(=O)(=O)c2ccccc2)CCCN(Cc2ccccc2)CCN1 | 8.9µM*
C[S+](=O)([O-])N1Cc2ccccc2CC12CN(C(=O)Nc1ccccc1)C2 | -22%
COc1ccc(N(Cc2cccs2)C(=O)c2ccc(OC)c(Cl)c2)cc1 | 3%
O=C(O)CCC(=O)N1Cc2ccccc2CC2(CCCN(CC3CCCCC3)C2)C1 (stereo not drawn) | 22%
Cc1nc(N2CCN(C(=O)c3ccc(F)cc3Cl)CC2)cc(C(F)(F)F)n1 | -26%
CS(=O)(=O)N1CCCC(c2nc(-c3cccnc3)no2)CCNC(=O)CC1 (stereo not drawn) | -12%
O=C(Nc1ccc(Cl)cc1)N1Cc2[nH]cnc2C[C@H]1c1nc(-c2ccc(F)c(Cl)c2)no1 | i
CCC(=O)Oc1c(Sc2ccc(Cl)cc2)c(C)nn1-c1ccccc1 | -22%
COCCNC(=O)[C@H]1C[C@H](Oc2ccccc2)CN1Cc1ccncc1 | 14%
O=C(CN1CCCCCCC1)N1CCn2cncc2C1 | -4%
COc1ccc(-c2noc([C@@H]3C[C@H](NCc4ccc(S(C)(=O)=O)cc4)CN3C)n2)cc1 | -13%
COc1ccc(NC(=O)c2cc3sc(C)c(CN4CCCCC4)c3[nH]2)cc1OC | 2.2µM*
COc1cc(NC(=O)C2CCN(C(=O)c3ncn4c3COC(c3ccccc3)C4)CC2)cc(OC)c1 (stereo not drawn) | -15%
COc1ccccc1C(=O)N1CCc2nc(C(C)C)nc(-c3ccc(Cl)cc3)c2CC1 | -28%
CN(C)Cc1nnc(C2CCCN(C(=O)c3cnn4ccccc34)C2)n1C (stereo not drawn) | 4%
Cc1ccc(NC(=O)c2oc3ccc(S(=O)(=O)N4CCCCCC4)cc3c2C)cc1Cl | 22%
SMILES | Pf Dd2 growth
Brc1ccc(CN2CCC(c3nc4ccncc4[nH]3)C2)cc1 (stereo not drawn) | 10µM*!
COc1ccc(CC(=O)NC2CCCc3c2[nH]c2ccc(F)cc32)cc1OC (stereo not drawn) | -16%
O=C(CCc1nc2ccccc2s1)N1CCC(N2CC3CC(C2)[C@H]2CCCC(=O)N2C3)CC1 (stereo partly drawn) | -26%
CCOC(=O)C1CCCCN1C(=O)c1cn(C(c2ccccc2)c2ccccc2)nn1 (stereo not drawn) | -14%
CC1=NS(=O)(=O)N(C)C=C1C(=O)OCc1noc(-c2ccccc2Cl)n1 | 16%
CCOc1ccccc1CN1CCCCCCNC(=O)[C@@H]2CCC[C@@H]21 | 2.8µM*
CSc1ccc(-c2nc3cc(C)ccn3c2Nc2ccc(C)cc2)cc1 | 0%
CCCn1ccnc1-c1c(-c2ccccc2)ncn1CCCC(=O)OC | 1%
Cc1ccc(-n2nc(C(=O)N3CCN(c4cc(Cl)ccc4C)CC3)c(=O)n(C)c2=O)cc1 | 10µM*
COC(=O)C1=CN(CC(=O)Nc2c(C)cc(C)cc2C)S(=O)(=O)N=C1C | 16%
Cc1ccc([S+](=O)([O-])N2CCCC(c3nn(-c4ccc(Cl)cc4)c(=O)[nH]3)C2)cc1 (stereo not drawn) | -21%
CC(C)CCN(C)Cc1ccc(F)cc1 | i
CC(=O)N(C)Cc1cccc(C(F)(F)F)c1 | -6%[44.1 µM]
O=C(c1ccc2c(c1)N(Cc1ccc(F)cc1)CCS2)N1CCN(c2ccccc2)CC1 | 10µM*
O=C(c1cnccn1)N1CCC2(CC1)NC(=O)N(Cc1ccc(F)cc1)C2=O | -15%
O=C(c1ccc(F)cc1)N1CCCC(c2nn(-c3ccc(F)cc3)c(=O)[nH]2)C1 (stereo not drawn) | -22%

Screening data from PubChem.
